We go through 61 molecules from PubChem BioAssay AID425 (Sanford-Burnham Center for Chemical Genomics, 2006).

The structures appear in SMILES notation. Where “and” joins values, the source holds several entries; their conditions need not be identical. Equal values may be shown once. In all, about 110,000 compounds went through this assay and about 190 (0.17%) were called active. This excerpt belongs to a sample that is enriched for actives. Potency and affinity values are given separately. Values without a mark were called inactive. Rule as the data show it: active = inhibition above about 50%; inactive = the rest.

Chain of Dual specificity protein phosphatase 6 (Rattus norvegicus) (Q64346 whole entry, looked up): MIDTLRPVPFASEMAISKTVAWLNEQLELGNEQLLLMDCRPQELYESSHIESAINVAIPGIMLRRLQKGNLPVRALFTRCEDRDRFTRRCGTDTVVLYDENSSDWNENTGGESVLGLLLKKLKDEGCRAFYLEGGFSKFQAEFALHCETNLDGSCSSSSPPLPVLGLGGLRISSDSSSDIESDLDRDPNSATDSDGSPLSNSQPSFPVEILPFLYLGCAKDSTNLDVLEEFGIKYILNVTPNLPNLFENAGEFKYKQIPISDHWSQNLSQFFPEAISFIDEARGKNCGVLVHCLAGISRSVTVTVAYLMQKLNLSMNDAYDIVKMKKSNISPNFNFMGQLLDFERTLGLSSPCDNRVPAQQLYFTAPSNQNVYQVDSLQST

The assay has as its target Dual specificity protein phosphatase 6 (Rattus norvegicus) (UniProt Q64346). In words: inhibition of rat DUSP6 enzyme activity – biochemical, in vitro, primary screen (AID 425).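 Also: plate controls were vehicle for no effect and reference inhibitor for full effect.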 The following applies: recombinant MKP-3 phosphatase activity, fluorescence; at 20 µM; stronger effect = higher value.
In the case of `CCn1c(/N=C/c2c[nH]c3ccccc23)nc2ccccc21`, the inhibition – broadly, the drop in the measured response relative to a control, in per cent – is -7.4%.
To `O=C1c2ccccc2-c2onc3ccc(NCc4ccco4)c1c23` belongs -14.4%.
In the case of `Cc1cc(C)n(Cc2ccc(C(=O)O)o2)n1` it was -6.7%; in that of `Cc1nc(=O)c(-c2ccccc2)c(C)n1-c1ccc(C(=O)O)c(O)c1`, 3.2%.
`COc1cc(F)ccc1S(=O)(=O)N1CCCCCC1`: the inhibition is -0.1%.
For `CCC(=O)Nc1c(C#N)c2nc3ccccc3nc2n1-c1ccc(C)cc1`, the inhibition is 1.4%.
In the case of `COc1ccc(Cc2nnc(SCC(=O)N3CCN(c4ccccc4)CC3)o2)cc1`, the inhibition was -9.3%.
Turning to `COc1ccc(C2=NN(CN3C(=O)C(=O)c4ccccc43)C(c3ccccc3)C2)cc1` (stereo unspecified), the inhibition was 1.1%.
For the molecule `O=C(COc1ccc(Cl)cc1)Nc1nc(-c2ccc(Cl)cc2)cs1`, the inhibition is 2.6%.
In the case of `COc1ccc(Cl)cc1NC(=O)c1cc2nc(-c3ccccc3)cc(C)n2n1` it was 63.8% (active); in that of `O=[N+]([O-])c1ccc(C=Nc2ccc(Cl)c([N+](=O)[O-])c2)s1`, 67.5% (active); in that of `O=[N+]([O-])c1cccc2c1NC(c1ccc(F)cc1)C1CC=CC21` (stereo unspecified), -0.5%.
As to `c1ccc(Cn2ncc3c(N4CCN(c5ccccn5)CC4)ncnc32)cc1`, the inhibition was 6.4%.
In the case of `CN1C(=O)NC(=O)/C(=C/c2ccc(-c3ccc([N+](=O)[O-])cc3Cl)o2)C1=O`, the inhibition was 12%.
As to `Cc1ccc(-c2nc(NC(=O)CSc3nnc(C)s3)ns2)cc1`, the inhibition was 6.1%.
Consider `CCN(CC)C(=O)CSc1nc2cccnc2n1-c1ccccc1OC`, for which the inhibition is -6.6%.
As to `Cc1cc2c(cc1Br)NC(=O)C2=O`, the inhibition is 1.5%.
In the case of `O=C1CCCC2=C1C(c1ccc(Cl)cc1)Nc1ccccc1N2` (stereo unspecified), the inhibition is 0.4%.
In the case of `COc1ccc(/C=C2\SC(=O)N(CC(=O)Nc3nccs3)C2=O)cc1OC`, the inhibition was 0%.
Take `C=C(C)Cn1c(SCC(=O)NN)nnc1-c1ccc(Br)cc1`: the inhibition was 2.7%.
In the case of `O=C1NC(=O)/C(=C\c2ccccc2Cl)S1`, the inhibition is -2.9%.
Take `Cc1cc(N2CCCC(C(=O)Nc3ccc4c(c3)CCC4)C2)n2ncnc2n1` (stereo unspecified): the inhibition was -8.9%.
To `CC(=O)NC1=C(N(C)C)C(=O)c2ccccc2C1=O` belongs 0.7%; to `O=C(NCC1CCCO1)c1ccc(Cl)cc1` (stereo unspecified), -0.2%.
Take `Cc1ccc(-c2csc3nnc(SCC(=O)Nc4nsc(-c5ccccc5)n4)n23)cc1`: the inhibition is -3.1%.
`COc1ccc(Br)c(C=Nc2cccc3nsnc23)c1O`: the inhibition is 14.8%.
In the case of `Cc1c(C#N)c2nc3ccccc3n2c(=O)/c1=C\c1c(O)n(-c2ccc(Br)cc2)[nH]c1=O` it was 2.8%; in that of `O=[N+]([O-])c1ccc(C2Nc3c(I)cccc3C3C=CCC32)cc1` (stereo unspecified), 4.4%; in that of `Cc1ccc(N=C2NC(=O)/C(=C/c3ccc(O)c([N+](=O)[O-])c3)S2)cc1Cl`, 82.6% (active).
In the case of `N#CC1=C(N)N(c2ccccc2)C(c2ccco2)C1(C#N)C#N` (stereo unspecified) it was -9.8%; in that of `O=C1c2ccccc2-c2onc3ccc(Sc4ccccc4)c1c23`, 7.7%.
Take `CCCCNCCCOc1ccccc1CC`: the inhibition was -0.3%.
For `COc1cccc(/C=N/n2c(SC)nnc2-c2ccccc2)c1O`, the inhibition is -6.8%.
Consider `N#Cc1ccc2c(c1)nc1c3cccc4cccc(c(=O)n21)c43`, for which the inhibition was 66.7% (active).
Turning to `Cn1c(/N=C/c2c(O)ccc3ccccc23)nc2ccccc21`, the inhibition was -12.4%.
In the case of `O=C(COc1ccccc1[N+](=O)[O-])Nc1ccc(-c2nc3ncccc3o2)cc1` it was 16%; in that of `Cc1ccccc1S(=O)(=O)N=C1C=CC(=O)C(Cl)=C1`, 3.1%; in that of `O=C1NC(=O)C(=Cc2ccc(-c3cccc(Br)c3)o2)C(=O)N1`, 52.6% (active).
As for `O=c1/c(=C\c2ccc(-c3cccc(Br)c3)o2)sc2nc3ccccc3n12`, the inhibition is 1.3%.
`O=S(=O)(Nc1ncnc2c1oc1ccccc12)c1ccc(Cl)s1`: the inhibition is -12.5%.
With `CCOc1ccc(C(=O)NCc2ccc3c(c2)OCO3)cc1`, the inhibition is -3%.
Take `COc1cc(/C=C2/SC(=S)N(CC(=O)Nc3cccc(C(=O)O)c3)C2=O)cc(OC)c1OC`: the inhibition is 1.9%.
For the molecule `Cc1ccc(-c2ccccc2)n1-c1ccc(O)c(C(=O)O)c1`, the inhibition is 42.1%.
For the molecule `CCOC(=O)C1=C(O)CCn2c1nc1ccccc12`, the inhibition was -0.7% and -13.2%.
As to `COc1ccc(NC(=O)/C(=C\c2ccco2)NC(=O)c2ccco2)cc1`, the inhibition was 4.4%.
In the case of `O=C(Nc1cccc2c1CCCC2)c1ccco1`, the inhibition was -7%.
To `CC(=O)/C(C1=C(C(C)(C)C)C(=O)C(=O)C(C(C)(C)C)=C1)=C(/C)O` belongs 6.5%; to `CCOC(=O)C1=C(C)N=c2s/c(=C\c3ccc(OCC(=O)O)cc3)c(=O)n2C1c1ccccc1` (stereo unspecified), 2.5%.
For `C=CCN1C(=O)/C(=C/c2ccc(Cl)cc2)C(=O)NC1=S`, the inhibition was 1.8%.
For the molecule `CNS(=O)(=O)c1cc(O)c2c(S(=O)(=O)NC)cccc2c1`, the inhibition is 6%.
As to `CC(=O)C(C(C)=O)C1=CC(=O)C(=O)c2ccccc21`, the inhibition is 91.6% (active).
On to `N/C(=N/O)c1nc(N2CCCCC2)nc(N2CCCCC2)n1`, for which the inhibition is -8.2%.
With `N/C(=N\OC(=O)c1ccccc1I)c1cccnc1`, the inhibition is -4%.
Turning to `CC(=O)CC(=O)Nc1ccc(C)c(Cl)c1`, the inhibition is -2.2%.
`COc1ccc(C2(O)CC3CCC(C2)N3c2cc(C)nc(-c3ccccc3)n2)cc1` (stereo unspecified): the inhibition is 7.5%.
In the case of `CN(C)CCCNC(=O)c1cccc(F)c1`, the inhibition was -3.1%.
`CCOC(=O)CNC(=O)CSc1nnc(Cn2cnc3ccccc32)n1C`: the inhibition is -4.9%.
In the case of `O=C(Nc1cccc(-c2nc3ccccc3[nH]2)c1)c1ccco1` it was 3.5%.
To `O=C(NN=C(C1CC1)C1CC1)c1cc2ccccc2cc1O` belongs 1.9%; to `CCOc1ccc(N2C(=O)/C(=C/c3ccc(N(CC)CC)o3)C(=O)NC2=S)cc1`, -0.2%; to `Cc1cc(N2C(=O)NC(=O)/C(=C\c3ccco3)C2=O)ccc1Br`, 42.1%.
